Experimental data as given in PubChem BioAssay (NCATS).
Where “and” joins values, the source holds several entries; their conditions need not be identical. Identical values can stand only once. Inconclusive results are not listed. A structure can be active in one record and inactive in another. Calls of active or inactive are those of the source. The call rests on the fitted dose curve.

Assay: Primary qHTS to identify inhibitors of SARS-CoV-2 cell entry (AID 1645846); further: nearly all actives have a fitted effect of over 45% in size
Conditions: activity change, negative = inhibition: at 57.1 µM (top of the series) unless noted
Procedure, shortened: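 Using luciferase-reporting pseudoviruses carrying Wuhan-Hu-1 spike, the screen tracks entry into stably ACE2-expressing cells over 48 hr. Activity is expressed relative to spike particles versus particles lacking any fusion protein.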
Potency means the concentration at half of the fitted maximal effect.

Row | SMILES | activity change, negative = inhibition | Potency
1 | CCCCN1C[C@H](O)[C@@H](O)[C@H](O)[C@H]1CO | -1.04% | –
2 | O=c1[nH]cnc2c1ncn2[C@H]1CC[C@@H](CO)O1 | – | inactive
3 | Cn1cnc2c(F)c(Nc3ccc(Br)cc3Cl)c(C(=O)NOCCO)cc21 | -32.9% | –
4 | NS(=O)(=O)c1cc2c(cc1C(F)(F)F)NCNS2(=O)=O | – | inactive
5 | Nc1nc2c(ncn2COC(CO)CO)c(=O)[nH]1 | -11.4% and -3.55% | –
6 | CC[C@@H](CO)NCCN[C@@H](CC)CO | -13.9% | –
7 | CC/C=C(\C(=O)N[C@@H]1C(=O)N2C(C(=O)OCOC(=O)C(C)(C)C)=C(COC(N)=O)CS[C@H]12)c1csc(N)n1 | -26.6% | –
8 | Cc1c(OCC(F)(F)F)ccnc1CS(=O)c1nc2ccccc2[nH]1 (stereo not drawn) | – | inactive
9 | Cc1cccc(C)c1OCC(C)N (stereo not drawn) | -0.301% | –
10 | Cc1ccc(C(=O)c2cc(O)c(O)c([N+](=O)[O-])c2)cc1 | -19.3% | –
11 | COc1cc2nc(N3CCN(C(=O)C4CCCO4)CC3)nc(N)c2cc1OC (stereo not drawn) | -6.28% | –
12 | CC(C)(C)NC(=O)[C@@H]1CN(Cc2cccnc2)CCN1C[C@@H](O)C[C@@H](Cc1ccccc1)C(=O)N[C@H]1c2ccccc2C[C@H]1O | 4.24% | –
13 | CCOC(=O)[C@H](CCc1ccccc1)N[C@@H](C)C(=O)N1Cc2ccccc2C[C@H]1C(=O)O | 3.61% | –
14 | Clc1ccc(C(c2ccccc2Cl)C(Cl)Cl)cc1 (stereo not drawn) | -40.6% | –
15 | CC1(C)S[C@@H]2[C@H](NC(=O)C(C(=O)O)c3ccccc3)C(=O)N2[C@H]1C(=O)O (stereo partly drawn) | – | inactive
16 | CCC[C@H](N[C@@H](C)C(=O)N1[C@H](C(=O)O)C[C@@H]2CCCC[C@@H]21)C(=O)OCC | – | inactive
17 | Oc1ccc(C2CNCCc3c2cc(O)c(O)c3Cl)cc1 (stereo not drawn) | – | inactive
18 | CO/N=C(\C(=O)N[C@@H]1C(=O)N2C(C(=O)O)=C(CSc3nc(=O)c(O)nn3C)CS[C@H]12)c1csc(N)n1 | – | inactive
19 | CC(C)C[C@H](NC(=O)[C@H](Cc1ccccc1)NC(=O)c1cnccn1)B(O)O | -95.1% | –
20 | COC(=O)C(c1ccccc1Cl)N1CCc2sccc2C1 (stereo not drawn) | – | inactive

Row | SMILES | activity change, negative = inhibition | Potency
21 | Cc1nc2n(c(=O)c1CCN1CCC(c3noc4cc(F)ccc34)CC1)CCCC2 | – | inactive
22 | CCN(CC)C(=S)SSC(=S)N(CC)CC | – | 891 nM (active) and 7.94 µM (active)
23 | C=C(CC)C(=O)c1ccc(OCC(=O)O)c(Cl)c1Cl | – | 17.8 µM (active)
24 | CNC1(C)C2CCC(C2)C1(C)C (stereo not drawn) | – | inactive
25 | COc1ccccc1OCC(O)COC(N)=O (stereo not drawn) | – | inactive
26 | Nc1ccc(O)c(C(=O)O)c1 | 2.37% | –
27 | COc1cc([C@@H]2c3cc4c(cc3[C@H](O)[C@H]3COC(=O)[C@H]23)OCO4)cc(OC)c1OC | -79.7% | –
28 | CCCCS(=O)(=O)N[C@@H](Cc1ccc(OCCCCC2CCNCC2)cc1)C(=O)O | – | inactive
29 | CCN(CC)CCNC(=O)c1c(C)[nH]c(/C=C2\C(=O)Nc3ccc(F)cc32)c1C | – | 25.1 µM (active)
30 | Cc1ccccc1C(=O)Nc1ccc(C(=O)N2CCCC(O)c3cc(Cl)ccc32)c(C)c1 (stereo not drawn) | -8.91% | –
31 | CCC1C(=O)OCC1Cc1cncn1C (stereo not drawn) | 2.21% | –
32 | COc1ccc(OC)c(C(O)CNC(=O)CN)c1 (stereo not drawn) | -24% | –
33 | O=C1c2cccc3c2[C@H](CCC3)CN1[C@@H]1CN2CCC1CC2 | – | inactive
34 | COC(=O)Nc1nc2ccc(C(=O)c3cccs3)cc2[nH]1 | -61.3% | –
35 | Cc1cc2c(s1)Nc1ccccc1N=C2N1CCN(C)CC1 | -19.8% | –
36 | CC[C@]1(O)C[C@@H]2CN(CCc3c([nH]c4ccccc34)[C@@](C(=O)OC)(c3cc4c(cc3OC)N(C)[C@H]3[C@@](O)(C(=O)OC)[C@H](OC(C)=O)[C@]5(CC)C=CCN6CC[C@]43[C@@H]65)C2)C1 | -82.9% | –
37 | Cn1cnc([N+](=O)[O-])c1Sc1ncnc2nc[nH]c12 | -53.9% | inactive
38 | O=c1c(O)c(-c2ccc(O)c(O)c2)oc2cc(O)cc(O)c12 | -12.3% | inactive
39 | Cn1c(=O)c2c(ncn2CC(O)CO)n(C)c1=O (stereo not drawn) | 4.29% | inactive
40 | CN(C)CCc1c[nH]c2ccc(CS(=O)(=O)N3CCCC3)cc12 | -5.24% | inactive

Row | SMILES | activity change, negative = inhibition | Potency
41 | CC(=O)Oc1cc2c(s1)CCN(C(C(=O)C1CC1)c1ccccc1F)C2 (stereo not drawn) | -16.4% | inactive
42 | COC(c1ccccc1)(c1ccccc1)[C@H](Oc1nc(C)cc(C)n1)C(=O)O | -34.8% | inactive
43 | CC12CC3CC(C)(C1)CC(N)(C3)C2 | -26.3% | inactive
44 | CCCc1cc(=O)[nH]c(=S)[nH]1 | -37.3% | inactive
45 | CCCc1nc2c(C)cc(-c3nc4ccccc4n3C)cc2n1Cc1ccc(-c2ccccc2C(=O)O)cc1 | -3.28% | inactive
46 | O=NN(CCCl)C(=O)NC1CCCCC1 | -8.29% | inactive
47 | CC(S)C(=O)NCC(=O)O (stereo not drawn) | -22.2% | inactive
48 | Cc1oncc1C(=O)Nc1ccc(C(F)(F)F)cc1 | -15.8% | inactive
49 | CCC1(c2ccccc2)C(=O)NCNC1=O | -9.71% | inactive
50 | C[C@@H](O)[C@H]1C(=O)N2C(C(=O)O)=C(S[C@@H]3CN[C@H](C(=O)N(C)C)C3)[C@H](C)[C@H]12 | -22.9% | inactive
51 | CN(N=O)C(=O)N[C@@H]1[C@@H](O)[C@H](O)[C@@H](CO)O[C@@H]1O | -3.87% and -2.3% | –
52 | N[C@@H]1CONC1=O | -2.51% | inactive
53 | CCn1cc(C(=O)O)c(=O)c2cc(F)c(N3CCNCC3)cc21 | -15.8% | inactive
54 | COCCCOc1cc(C[C@@H](C[C@H](N)[C@@H](O)C[C@H](C(=O)NCC(C)(C)C(N)=O)C(C)C)C(C)C)ccc1OC | -3.02% | inactive
55 | CCOC(=O)c1ncn2c1CN(C)C(=O)c1cc(F)ccc1-2 | -12.9% | inactive
56 | CC1(C)O[C@@H]2[C@@H](CO[C@@]3(COS(N)(=O)=O)OC(C)(C)O[C@@H]23)O1 | -8% | –
57 | CN(CCOc1ccc(CC2SC(=O)NC2=O)cc1)c1ccccn1 (stereo not drawn) | -30.2% | inactive
58 | CCc1c2c(nc3ccc(OC(=O)N4CCC(N5CCCCC5)CC4)cc13)-c1cc3c(c(=O)n1C2)COC(=O)[C@]3(O)CC | -95.5% | 0.891 µM (active)
